From PubChem
The entries come from a sample that favours hits as a whole.
RmlCD inh mix – RmlC/RmlD inhibition, mixture screen. RmlC/RmlD coupled enzyme inhibition, 384-well mixture HTS. inhibition, % at 5.5 µM. actives 0.39% (n = 110,000). AID 1532; in the data active = inhibition above about 30%, passing the limit was not always enough
HIV RNase H inh-1 – blocks HIV-1 RNase H cleavage of RNA/DNA duplex. actives 1.9% (n = 65,000). RT-RNase H RNA/DNA duplex cleavage, fluorescence. inhibition, % at 10 µM. P04585; in the data active = inhibition above about 50%
HIV RNase H inh-2 – confirmation of HIV-1 reverse transcriptase RNase H inhibitors. shares compounds with HIV RNase H inh-1. Recombinant RT RNase H, fluorescent RNA/DNA duplex cleavage. inhibition, % at 10 µM. actives 39% (n = 1,000); in the data active = inhibition above about 48%
An asterisk follows results filed as active; u = inconclusive; x = no result shown.

SMILES	RmlCD inh mix	HIV RNase H inh-1	HIV RNase H inh-2
COc1ccc(OC)c(S(=O)(=O)Nc2ccc(Oc3ccccc3)cc2)c1	5	x	x
CCCCCCCCn1c(=O)c(C(=O)OCC)c(O)c2ccccc21	7	x	x
CCCCNC(=O)c1ccc2nc(-c3ccco3)c(-c3ccco3)nc2c1	-2	92*	2
COC(=O)/C=c1/sc2nc3ccccc3n2c1=O	7	-3	x
N[C@@H](C(=O)N[C@@H]1C(=O)N2C(C(=O)O)=C(Cl)CS[C@H]12)c1ccccc1	-9	59*	33
N#Cc1nc(COc2ccccc2F)oc1N1CCCCCC1	5	-95	x
O=C(N/N=C/c1ccc(Cl)cc1Cl)C1CCN(c2ncc(C(F)(F)F)cc2Cl)CC1	0	x	x
CCCCCOc1ccc(C2C(C(C)=O)=C(C)Nc3ncnn32)cc1OC (stereo unspecified)	x	64*	-10
CCOC(=O)c1ccc(N=Cc2nc(-c3ccccc3)oc2OC(C)=O)cc1	11	75*	1
CCn1c(SCC(=O)Nc2oc(-c3ccccc3)c(-c3ccccc3)c2C#N)nnc1-c1ccco1	12	64*	14
O/N=C1/C2C3CC4C5C3C1C5C1(OCCO1)C42 (stereo unspecified)	-11	-8	x
O=C(CSc1ncnc2nc[nH]c12)NCCc1ccccc1	-9	-15	x
CCn1c(COc2ccc3c(c2)CCCC3)nnc1SCC(=O)Nc1nccs1	10	62*	x
C=CCn1c(=O)[nH]c2cc(C(=O)N3CCN(c4cc(C)ccc4C)CC3)ccc2c1=O	x	80*	31
CCN1C=CC(=C2C(=O)c3ccccc3C2=O)C=C1	12	-12	x
CC1(C)CC(=O)C2=C(C1)OC(c1cccs1)C(C#N)=C2N (stereo unspecified)	17	-7	x
CCOc1ccc(C2C(=O)N(C3CCCCC3)CC(=O)N2CC2CCCO2)cc1OC (stereo unspecified)	x	4	x
CC(C)Oc1ccc(/C(O)=C2/C(=O)C(=O)N(CCN3CCOCC3)C2c2ccccc2)cc1 (stereo unspecified)	-4	2	x
Cc1cnc(-c2nnc(N(C)C(=O)C3CCOC3)s2)cn1 (stereo unspecified)	x	-2	x
CCN(CC)C(=O)Cn1nnc(-c2ccc(C)o2)n1	5	3	x
CCOc1ccc2[nH]c(=O)c(CN(Cc3cccs3)Cc3nnnn3C(C)(C)CC)cc2c1	8	-7	x
O=C(CSC1CCCCC1)N1CCN(c2ccccc2)CC1	x	12	x
C/C=C/Cn1c(SC)nc2c1c(=O)[nH]c(=O)n2C	12	77*	u
c1ccc(-n2ncc3c2ncn2nc(-c4ccco4)nc32)cc1	-4	60*	68*
COc1ccc(-c2nnc(SCc3cccc(C)c3)n2N)cc1	9	x	x
SMILES	RmlCD inh mix	HIV RNase H inh-1	HIV RNase H inh-2
Cn1c(=O)[nH]c(=O)c2c1nc(CN1CCOCC1)n2CCc1ccccc1	9	-13	x
CCOC(=O)c1c(NC(=O)CSc2n[nH]c(N)n2)sc(CC)c1C	-65	-67	x
CCC(C)(C)n1nnnc1C(c1ccc(O)c(OC)c1)N1CCN(c2nc3ccccc3s2)CC1 (stereo unspecified)	2	56*	42
CCOC(=O)c1c(C)[nH]c(C(=O)CSc2nc3ccccc3o2)c1C	4	90*	69*
COc1ccc2nc(-c3ccc(N)cc3)[nH]c2c1	24	x	x
CCOC(=O)C1=C(C)NC(=O)NC1c1cccnc1 (stereo unspecified)	1	-11	x
O=C(O)c1cc2c(s1)-c1ccccc1OC2	u	-1	x
COc1ccccc1C(c1nnnn1Cc1ccccc1)N1CCN(c2nc3ccccc3s2)CC1 (stereo unspecified)	57	-2	x
c1ccc(-c2nc(C3CCCCC3)c3sccc3n2)cc1	-1	x	x
COc1ccc2cc3cc(C(=O)Nc4cc(OC)c(OC)c(OC)c4)oc3nc2c1	13	x	x
CC(=Nc1ccccc1)Nc1ccccc1	2	25	x
CC1(C)Cc2ccccc2-c2nc3ccccc3c(=O)n21	x	-21	x
CC1(C)Cc2c(sc3c2C(=O)NC(c2cccnc2)N3)CO1 (stereo unspecified)	10	54*	6
O=C(CCN1C(=O)C2C3C=CC(C3)C2C1=O)NCc1cccnc1 (stereo unspecified)	-2	2	x
CCCNC(=O)NCCc1c(C)[nH]c2ccccc12	-10	-3	x
CCOC(=O)N1CCN(C2CC(=O)N(c3ccc(Oc4ccccc4)cc3)C2=O)CC1 (stereo unspecified)	5	x	x
O=C(CCCN1C(=O)c2ccccc2C1=O)NCCC1=CCCCC1	-14	-24	x
CC1=NC(Nc2nc(C)c3ccccc3n2)=NC(C)(C)C1	11	-11	x
C=CCOC(=O)c1sc(N2C(=O)c3oc4ccccc4c(=O)c3C2c2ccco2)nc1C (stereo unspecified)	x	36	x
COc1cccc(-c2nnc3n2N=C(c2cccc(Br)c2)CS3)c1	-3	54*	u
CC1SC(c2ccc(Cl)cc2Cl)NC1=O (stereo unspecified)	-9	x	x
CCCCOCCCn1c(N)c(C(=O)OC(C)COC)c2nc3ccccc3nc21 (stereo unspecified)	30	7	x
C/C=C/Cn1c(N2CCCCCC2)nc2c1c(=O)[nH]c(=O)n2C	x	87*	40
Cc1cc2oc(=O)cc(CN3CCC(C)CC3)c2c(C)c1Cl	6	-7	x
Cc1cc2n(n1)SC(Nc1cccc3ccccc13)N2 (stereo unspecified)	0	x	x
SMILES	RmlCD inh mix	HIV RNase H inh-1	HIV RNase H inh-2
N[C@@H](Cc1ccc(O)cc1)c1nnc([C@H](CO)NC(=O)C2CCNCC2)o1	-14	x	x
CCCCCSc1nc2c(c(=O)[nH]c(=O)n2C)n1C(C)C	8	17	x
CCCN(CCC)S(=O)(=O)c1ccc(C(=O)Nc2nnc(-c3cc(OC)cc(OC)c3)o2)cc1	x	53*	-11
O=C1C(Cl)=C(N2CCN(Cc3ccccc3)CC2)C(=O)N1c1ccccc1	-6	85*	-3
Cc1cccn2c(=O)c3cc(C(=O)NC4CCCCC4)c(=N)n(CCN4CCOCC4)c3nc12	x	20	x
CC(C)c1cc(-c2cc(-c3ccc(Cl)cc3)on2)nc(NC2CCCC2)n1	-20	x	x
CC1CCc2c(C(=O)Nc3nccs3)csc2C1 (stereo unspecified)	13	x	x
Clc1ss/c(=N\c2ccccn2)c1Cl	-9	68*	41
CSc1nc2c(c(=O)[nH]1)C(c1ccncc1)C(C(=O)OC(C)C)=C(C)N2 (stereo unspecified)	8	-7	x
CCC(Sc1nc2cc3c(cc2c(=O)n1Cc1ccco1)OCO3)C(=O)Nc1ccccc1OC (stereo unspecified)	6	6	x
N#Cc1cc(-c2ccc(Cl)cc2)cnc1Sc1ccccc1	10	x	x
CCOC(=O)c1cc2sc(C)cc2n1CC(=O)Nc1cccc(C)c1C	7	-4	x
O=C(NCc1ccco1)c1c2c(nc3ccccc13)CCC2	x	65*	22
CCOc1ccc(C2SCC(=O)Nc3c2c(=O)[nH]n3C2CCCCCC2)cc1 (stereo unspecified)	79	58*	4
CCOC(=O)c1ccc(NC(=O)c2nc[nH]c2C(=O)N(CC)CC)cc1	7	x	x
COc1ccc(NCc2cc3cc(OC)ccc3[nH]c2=O)cc1	-1	56*	1
CN1CCc2c(sc3c2C(=O)NC(c2ccco2)N3)C1 (stereo unspecified)	7	0	x
Clc1ccc(-c2cn3cccnc3n2)cc1Cl	9	x	x
COc1ccc(C(=O)NCC23C=CC(O2)C2C(=O)N(Cc4ccccc4)C(=O)C23)cc1 (stereo unspecified)	-10	1	x
CC(Cc1ccc(O)c(O)c1)C(C)Cc1ccc(O)c(O)c1 (stereo unspecified)	-15	99*	59*
O=C(NC(=S)Nc1ccc(N2CCCCC2)c(Cl)c1)c1cccs1	-10	x	x
